Data reported in PubChem BioAssay (NCATS).
Records with an inconclusive call do not appear. Calls of active or inactive are those of the source. Unless noted, the call rests on the fitted dose curve.

Columns and labels:
[1] = qHTS assay for small molecule antagonists of peroxisome proliferator-activated receptor delta signaling (AID 588535; active means well fitted inhibition curve with a large enough effect in the signal ratio, with a control signal flat, not every such curve was filed as active; the % refers to the signal ratio;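 on max response: cells co-treated with a PPAR-delta agonist as stimulator during compound exposure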); settings: HEK293T PPARd-UAS-bla, beta-lactamase FRET ratio, 18 h; 460 nm channel
How it was run: (§1)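 Fluorescence from CCF4-loaded GeneBLAzer PPAR-delta-UAS-bla HEK293T cells (2 hrs RT loading) quantified reporter inhibition after an 18 hr, 37 C compound exposure across a titration.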

[2] = molecular target: Peroxisome proliferator-activated receptor delta (Homo sapiens) (UniProt Q03181); experiment: as above; settings: HEK293T PPARd-UAS-bla, beta-lactamase FRET ratio, 18 h; series mostly up to 76.7 µM
Sequence of Peroxisome proliferator-activated receptor delta (Homo sapiens) (Q03181 whole entry, looked up): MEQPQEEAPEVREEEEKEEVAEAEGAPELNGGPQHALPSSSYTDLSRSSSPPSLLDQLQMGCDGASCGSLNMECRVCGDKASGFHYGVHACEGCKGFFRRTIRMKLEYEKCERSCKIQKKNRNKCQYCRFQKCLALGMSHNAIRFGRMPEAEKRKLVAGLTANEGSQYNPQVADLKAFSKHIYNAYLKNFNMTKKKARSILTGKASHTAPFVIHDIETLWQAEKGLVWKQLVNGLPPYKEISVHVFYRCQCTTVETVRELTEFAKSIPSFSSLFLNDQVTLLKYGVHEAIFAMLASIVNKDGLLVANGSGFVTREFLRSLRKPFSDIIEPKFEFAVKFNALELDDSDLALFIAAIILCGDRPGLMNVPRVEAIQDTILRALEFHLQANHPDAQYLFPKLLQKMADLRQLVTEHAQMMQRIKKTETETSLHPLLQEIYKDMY
How it was run: as §1

[3] = molecular target: Peroxisome proliferator-activated receptor gamma (Homo sapiens) (UniProt P37231); experiment: qHTS assay for small molecule agonists of peroxisome proliferator-activated receptor gamma signaling (AID 588536; active means well fitted curve in the direction sought with a large enough effect in the signal ratio, with a control signal flat, not every such curve was filed as active; the % refers to the signal ratio;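 further: 0% = DMSO basal wells and 100% = rosiglitazone at 2 µM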); settings: HEK293 PPARg-UAS-bla, beta-lactamase ratio, 16 h, percent of rosiglitazone response, DMSO as zero; series mostly up to 76.7 µM
Sequence of Peroxisome proliferator-activated receptor gamma (Homo sapiens) (P37231 whole entry, looked up): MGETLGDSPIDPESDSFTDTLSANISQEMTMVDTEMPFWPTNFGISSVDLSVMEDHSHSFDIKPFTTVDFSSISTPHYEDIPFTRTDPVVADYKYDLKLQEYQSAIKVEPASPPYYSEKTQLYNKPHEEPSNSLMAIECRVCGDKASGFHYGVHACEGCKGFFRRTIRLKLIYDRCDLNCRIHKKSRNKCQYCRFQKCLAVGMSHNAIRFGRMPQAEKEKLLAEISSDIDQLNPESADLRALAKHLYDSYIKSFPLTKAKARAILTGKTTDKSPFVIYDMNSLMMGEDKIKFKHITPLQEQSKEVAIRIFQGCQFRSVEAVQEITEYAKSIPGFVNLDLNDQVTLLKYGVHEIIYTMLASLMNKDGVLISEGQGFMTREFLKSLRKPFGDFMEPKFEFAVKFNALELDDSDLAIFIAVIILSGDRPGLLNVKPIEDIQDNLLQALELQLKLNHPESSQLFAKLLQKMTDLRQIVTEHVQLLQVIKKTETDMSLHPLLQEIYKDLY
How it was run: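 Using GeneBLAzer HEK293 cells, response was quantified by CCF4 fluorescence and normalized between basal DMSO (0%) and rosiglitazone 2 uM (100%); curves yielded half-maximal stimulation concentration and efficacy.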

[4] = molecular target: Vitamin D3 receptor (Homo sapiens) (UniProt P11473); experiment: qHTS assay for small molecule antagonists of vitamin D receptor signaling (AID 588541); settings: HEK293T VDR-UAS-bla, beta-lactamase ratio, antagonist mode; series mostly up to 76.7 µM;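 further: receptor activated by calcitriol during compound treatment; on the % scale 0 is the no-effect control and ±100 the full control effect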
Sequence of Vitamin D3 receptor (Homo sapiens) (P11473 whole entry, looked up): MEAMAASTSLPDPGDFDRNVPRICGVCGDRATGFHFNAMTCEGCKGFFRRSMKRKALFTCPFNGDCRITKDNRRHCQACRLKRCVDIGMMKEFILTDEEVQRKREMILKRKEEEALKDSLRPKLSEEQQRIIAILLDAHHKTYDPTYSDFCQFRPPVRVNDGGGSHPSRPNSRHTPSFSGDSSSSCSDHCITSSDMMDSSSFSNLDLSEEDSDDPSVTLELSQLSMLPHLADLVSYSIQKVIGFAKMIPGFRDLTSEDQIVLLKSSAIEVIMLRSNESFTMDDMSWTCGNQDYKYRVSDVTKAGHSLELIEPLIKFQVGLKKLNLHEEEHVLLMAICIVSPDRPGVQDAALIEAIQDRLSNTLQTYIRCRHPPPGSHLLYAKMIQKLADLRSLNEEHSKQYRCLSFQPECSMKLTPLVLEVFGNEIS
How it was run: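 VDR-UAS-bla HEK293T cells in 2% charcoal-stripped FBS were stimulated with 1-alpha,25-dihydroxyvitamin D3 (3 nM final) plus compound for 16 h at 37 C. The beta-lactamase CCF4 readout was normalized to 50 nM agonist and DMSO, and Hill fits gave IC50.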

[5] = molecular target: Vitamin D3 receptor (Homo sapiens) (UniProt P11473); experiment: qHTS assay for small molecule agonists of vitamin D receptor signaling (AID 588543); settings: HEK293T VDR-UAS-bla, beta-lactamase ratio, 16 h; series mostly up to 76.8 µM;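 further: 0% = DMSO basal and 100% = reference agonist control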
How it was run: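 Agonist-mode beta-lactamase reporter: HEK293T VDR-UAS-bla cells in charcoal-stripped 2% FBS, compound series 16 h 37 C, CCF4 2 h RT. EC50 from Hill fit, scaled against DMSO and 50 nM calcitriol control.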

[6] = qHTS assay for small molecule agonists of retinoid X receptor alpha signaling (AID 588544); settings: HEK293T RXRa-UAS-bla, beta-lactamase reporter, 18 h; 530 nm emission;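 on activation: 0% = DMSO basal wells and 100% = reference agonist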
[7] = molecular target: Retinoic acid receptor RXR-alpha (Homo sapiens) (UniProt P19793); experiment: as above; settings: HEK293T RXRa-UAS-bla, beta-lactamase reporter, 18 h; series mostly up to 76.7 µM
Sequence of Retinoic acid receptor RXR-alpha (Homo sapiens) (P19793 whole entry, looked up): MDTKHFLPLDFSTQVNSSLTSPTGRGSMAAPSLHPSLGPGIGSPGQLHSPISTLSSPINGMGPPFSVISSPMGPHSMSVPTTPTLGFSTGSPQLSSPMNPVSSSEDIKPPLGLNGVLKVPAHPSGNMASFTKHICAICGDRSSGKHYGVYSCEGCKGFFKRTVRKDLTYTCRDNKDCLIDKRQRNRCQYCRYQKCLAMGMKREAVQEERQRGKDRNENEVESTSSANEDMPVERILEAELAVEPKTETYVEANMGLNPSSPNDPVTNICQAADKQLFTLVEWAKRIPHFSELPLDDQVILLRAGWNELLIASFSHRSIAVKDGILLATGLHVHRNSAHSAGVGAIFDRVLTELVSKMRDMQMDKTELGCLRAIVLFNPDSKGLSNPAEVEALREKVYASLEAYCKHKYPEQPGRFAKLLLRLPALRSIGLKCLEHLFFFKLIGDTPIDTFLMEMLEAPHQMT

[8] = molecular target: Thyroid hormone receptor beta (Homo sapiens) (UniProt P10828); experiment: qHTS assay for small molecule antagonists of thyroid hormone receptor beta signaling (AID 588547; active means well fitted inhibition curve with a large enough effect in the signal ratio, with a control signal flat, not every such curve was filed as active; the % refers to the signal ratio;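 further: cells stimulated with 0.4 nM T3 agonist during compound exposure; on the % scale 0 is the no-effect control and ±100 the full control effect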); settings: TR-UAS-bla HEK293, beta-lactamase ratio, antagonist mode, 18 h
Sequence of Thyroid hormone receptor beta (Homo sapiens) (P10828 whole entry, looked up): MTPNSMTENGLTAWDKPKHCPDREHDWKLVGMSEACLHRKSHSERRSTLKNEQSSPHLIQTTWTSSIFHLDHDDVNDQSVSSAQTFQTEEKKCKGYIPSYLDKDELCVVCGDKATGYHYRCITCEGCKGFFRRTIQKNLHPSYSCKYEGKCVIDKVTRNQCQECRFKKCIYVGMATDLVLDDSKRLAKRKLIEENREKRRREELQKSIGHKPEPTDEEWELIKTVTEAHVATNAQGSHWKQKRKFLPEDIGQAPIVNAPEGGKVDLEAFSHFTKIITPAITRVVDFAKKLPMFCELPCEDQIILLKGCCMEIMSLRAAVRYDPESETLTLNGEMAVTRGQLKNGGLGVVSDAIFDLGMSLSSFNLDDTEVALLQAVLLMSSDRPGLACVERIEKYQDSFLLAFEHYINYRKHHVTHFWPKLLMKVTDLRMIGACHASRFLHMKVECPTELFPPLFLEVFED
How it was run: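 TR-UAS-bla GripTite HEK293 cells in 2% charcoal/dextran FBS medium; compounds 0.59 nM to 92 uM with T3 at 0.4nM final, 18 h at 37 C. Beta-lactamase read by CCF4 fluorescence (460/530 nm); Hill fits gave IC50 and efficacy.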

[9] = molecular target: Voltage-gated inwardly rectifying potassium channel KCNH2 (Homo sapiens) (UniProt Q12809); experiment: qHTS Assay for Small Molecule Inhibitors of the Human hERG Channel Activity (AID 588834; active means well fitted inhibition curve with a large enough effect;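 further: top concentration of the series differs between compounds; on the % scale 0 is the no-effect control and ±100 the full control effect; lower thallium flux fluorescence means stronger hERG block; nearly all actives have a fitted effect of over 50% in size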); settings: U2OS BacMam hERG, FluxOR thallium flux fluorescence; series mostly up to 92.2 µM
Sequence of Voltage-gated inwardly rectifying potassium channel KCNH2 (Homo sapiens) (Q12809 whole entry, looked up): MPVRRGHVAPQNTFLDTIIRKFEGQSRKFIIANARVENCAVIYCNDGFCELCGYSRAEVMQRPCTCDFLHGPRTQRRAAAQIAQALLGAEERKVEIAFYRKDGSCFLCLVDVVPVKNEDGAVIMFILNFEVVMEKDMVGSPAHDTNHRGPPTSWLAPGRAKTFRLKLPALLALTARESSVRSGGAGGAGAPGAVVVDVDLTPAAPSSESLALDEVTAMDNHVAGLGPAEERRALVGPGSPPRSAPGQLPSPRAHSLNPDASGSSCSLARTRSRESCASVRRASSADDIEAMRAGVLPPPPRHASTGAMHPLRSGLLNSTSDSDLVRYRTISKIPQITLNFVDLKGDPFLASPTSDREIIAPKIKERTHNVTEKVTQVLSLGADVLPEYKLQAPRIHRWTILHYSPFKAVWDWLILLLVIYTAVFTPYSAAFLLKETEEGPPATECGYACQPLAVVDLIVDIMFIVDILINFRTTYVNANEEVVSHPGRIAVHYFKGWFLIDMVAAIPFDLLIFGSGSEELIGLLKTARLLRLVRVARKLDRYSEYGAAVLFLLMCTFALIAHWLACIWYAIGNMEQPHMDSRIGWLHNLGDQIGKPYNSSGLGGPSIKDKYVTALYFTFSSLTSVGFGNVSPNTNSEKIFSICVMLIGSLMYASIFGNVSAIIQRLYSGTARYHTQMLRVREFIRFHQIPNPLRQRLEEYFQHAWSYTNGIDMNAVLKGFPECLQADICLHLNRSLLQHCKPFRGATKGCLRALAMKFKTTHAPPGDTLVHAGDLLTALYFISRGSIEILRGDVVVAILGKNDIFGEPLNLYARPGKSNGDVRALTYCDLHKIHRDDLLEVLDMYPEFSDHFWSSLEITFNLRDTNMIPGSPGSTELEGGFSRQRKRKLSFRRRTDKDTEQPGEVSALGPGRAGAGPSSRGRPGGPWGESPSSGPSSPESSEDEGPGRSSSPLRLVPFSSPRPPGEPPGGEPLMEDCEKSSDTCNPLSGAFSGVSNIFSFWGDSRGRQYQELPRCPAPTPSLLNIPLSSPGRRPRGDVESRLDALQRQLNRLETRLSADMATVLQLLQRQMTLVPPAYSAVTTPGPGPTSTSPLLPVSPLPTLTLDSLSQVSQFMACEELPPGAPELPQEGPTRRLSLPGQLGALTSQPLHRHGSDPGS
How it was run: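 hERG block measured as reduced thallium-dye (FluxOR) fluorescence after stimulation buffer addition, read over 2 min. Cells were hERG-BacMam-transduced U2OS exposed to compound ~10 min […]; concentration-response fitted with Hill equation for AC50.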

[10] = qHTS assay for small molecule agonists of the antioxidant response element (ARE) signaling pathway (AID 651741; active means well fitted activation curve with a large enough effect in the signal ratio; the % refers to the signal ratio; further: % of control where 0% means no effect); settings: HepG2 ARE-bla reporter, beta-lactamase FRET ratio, 16 h; series mostly up to 96 µM
How it was run: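 Stably integrated ARE-beta-lactamase reporter HepG2 cells; 16 h compound incubation, 37 C; LiveBLAzer FRET substrate 2 h at room temperature; fluorescence intensity.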

[11] = qHTS assay for small molecule activators of the p53 signaling pathway (AID 651743; active means well fitted activation curve with a large enough effect in the signal ratio, not every such curve was filed as active; the % refers to the signal ratio; further: % of control where 0% means no effect); settings: HCT-116 p53RE-bla, beta-lactamase FRET ratio, 16 h; stronger effect = higher value
How it was run: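 Following 16 hours of compound exposure at 37 C, HCT-116 cells bearing the p53RE-bla reporter were loaded with LiveBLAzer B/G FRET substrate for 2 hours at room temperature and fluorescence intensity was recorded.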

[12] = qHTS assay for small molecule activators of the nuclear factor-kappa B (NF-kB) signaling pathway (AID 651749; active means well fitted activation curve with a large enough effect in the signal ratio; the % refers to the signal ratio; further: % of control where 0% means no effect); settings: NF-kB-bla ME-180 cells, beta-lactamase FRET ratio, 16 h; stronger effect = higher value
How it was run: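 In this qHTS format, compounds acting as activators increase NF-kB-driven beta-lactamase in ME-180 cells, measured as disrupted FRET after 16 hr exposure at 37C and 5% CO2.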

[13] = molecular target: Thyroid hormone receptor beta (Homo sapiens) (UniProt P10828); experiment: qHTS assay for small molecule agonists of thyroid hormone receptor beta signaling (AID 588545); settings: TR-UAS-bla GripTite HEK 293, beta-lactamase ratio, agonist mode, 18 h, percent of T3 response, DMSO as zero; series mostly up to 76.7 µM;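 further: 0% = DMSO only and 100% = 10 nM T3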
How it was run: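 TR-UAS-bla GripTite HEK 293 cells (2500/well, medium with 2% charcoal/dextran FBS) were treated in agonist mode for 18 h at 37 C, titrated. Beta-lactamase was read by CCF4 ratio after 2 h; normalized to 10 nM T3 (100%) and DMSO, Hill-fitted for EC50 and efficacy.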

[14] = qHTS assay for small molecule antagonists of retinoid X receptor alpha signaling (AID 588546; active means well fitted inhibition curve with a large enough effect in the signal ratio, with a control signal flat, not every such curve was filed as active; the % refers to the signal ratio;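 further: cells stimulated with 9-cis-retinoic acid as agonist; on the % scale 0 is the no-effect control and ±100 the full control effect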); settings: HEK293T RXRa-UAS-bla, beta-lactamase ratio, antagonist mode; measured here: W530 green channel, cytotoxicity proxy
How it was run: (§2)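 Beta-lactamase reporter inhibition, read as CCF4 fluorescence ratio (ex 405, em 460/530 nm) after 2 h at RT. HEK293T UAS-bla cells, 2500/well, were stimulated with 9-cis-RA at 500 or 100 nM final alongside test compound for 18 h at 37 C.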

[15] = molecular target: Retinoic acid receptor RXR-alpha (Homo sapiens) (UniProt P19793); experiment: as above; settings: HEK293T RXRa-UAS-bla, beta-lactamase ratio, antagonist mode
How it was run: as §2

CC1CCCO1 (stereo not drawn)
6.05%: max response [1]
inactive: Potency [2] | outcome [3] | outcome [4] | outcome [5] | outcome [7] | activity change % (negative = inhibition) [8] 1.5% | Potency [9] | Potency [10] | activation [11] -2.21% | activation [12] -0.396%
11.5%: max response [6]

C=C(C)C(N)=O
-10.5%: max response [14]
-0.693%: max response [6]
inactive: outcome [3] | outcome [4] | outcome [5] | outcome [7] | outcome [13] | max response [15] 23.8% | activity change % (negative = inhibition) [8] -24.4% | Potency [10] | activation [11] -2.66% | activation [12] -0.276%

CC(C)(C)OCC1CO1 (stereo not drawn)
-14.1%: max response [6]
-6.46%: max response [14]
inactive: outcome [3] | outcome [4] | outcome [5] | outcome [7] | outcome [13] | max response [15] -4.17% | activity change % (negative = inhibition) [8] 13.4% | Potency [9] | activation [11] 0.176% | activation [12] 0.44%

CC(=O)CCc1ccccc1
-7.54%: max response [6]
-0.836%: max response [14]
inactive: outcome [3] | outcome [4] | outcome [7] | outcome [13] | max response [15] 0.594% | activity change % (negative = inhibition) [8] 12% | Potency [9] | Potency [10] | activation [11] -1.61% | activation [12] 0.0566%
